According to paper PMC4336329 (PLoS ONE, 2015):
About 14,000 (4.5%) of roughly 310,000 compounds showed an effect of 50% or more. The effect is printed as a negative number. The list comes from a sample in which strong results are over-represented; it also holds similar structures and randomly drawn compounds.

What follows are compounds tested against human ether-à-go-go-related gene (hERG) potassium channel (human, UniProt Q12809) (assay: primary screen, population patch clamp on CHO cells stably expressing hERG; higher = less effect of the substance).
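Further: peak tail current of the secondary pulse compared with the same well before compound.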

Chain of human ether-à-go-go-related gene (hERG) potassium channel (Q12809 whole entry, looked up): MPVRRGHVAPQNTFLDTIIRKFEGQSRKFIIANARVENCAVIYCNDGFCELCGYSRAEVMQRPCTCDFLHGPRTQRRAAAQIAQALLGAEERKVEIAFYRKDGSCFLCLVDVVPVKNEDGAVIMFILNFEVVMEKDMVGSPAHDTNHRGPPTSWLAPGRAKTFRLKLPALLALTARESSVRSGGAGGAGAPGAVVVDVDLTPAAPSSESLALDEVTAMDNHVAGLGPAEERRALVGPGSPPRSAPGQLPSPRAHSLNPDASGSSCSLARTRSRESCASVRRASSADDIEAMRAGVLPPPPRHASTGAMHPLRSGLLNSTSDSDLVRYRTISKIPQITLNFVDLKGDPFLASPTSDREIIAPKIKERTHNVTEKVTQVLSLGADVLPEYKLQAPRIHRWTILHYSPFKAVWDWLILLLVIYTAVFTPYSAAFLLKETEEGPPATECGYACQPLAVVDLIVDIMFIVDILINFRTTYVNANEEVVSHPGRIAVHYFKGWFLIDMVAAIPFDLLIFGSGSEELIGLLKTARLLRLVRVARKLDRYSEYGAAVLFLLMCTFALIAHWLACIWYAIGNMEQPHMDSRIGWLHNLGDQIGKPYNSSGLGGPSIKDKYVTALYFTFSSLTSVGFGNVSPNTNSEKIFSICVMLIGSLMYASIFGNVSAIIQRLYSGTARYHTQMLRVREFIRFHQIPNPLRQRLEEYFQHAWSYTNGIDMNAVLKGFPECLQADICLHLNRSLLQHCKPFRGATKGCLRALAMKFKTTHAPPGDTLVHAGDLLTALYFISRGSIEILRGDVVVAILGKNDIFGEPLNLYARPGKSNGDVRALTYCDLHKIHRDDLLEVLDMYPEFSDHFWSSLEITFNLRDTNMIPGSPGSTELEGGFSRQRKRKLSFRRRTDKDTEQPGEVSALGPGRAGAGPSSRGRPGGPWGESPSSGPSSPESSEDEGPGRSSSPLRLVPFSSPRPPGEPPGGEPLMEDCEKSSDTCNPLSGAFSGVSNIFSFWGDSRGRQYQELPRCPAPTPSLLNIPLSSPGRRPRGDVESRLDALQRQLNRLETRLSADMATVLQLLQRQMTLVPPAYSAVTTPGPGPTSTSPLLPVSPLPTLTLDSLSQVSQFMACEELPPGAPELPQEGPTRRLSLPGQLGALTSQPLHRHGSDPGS

| SMILES | hERG current change (%, negative = inhibition) at 10uM [%] |
| --- | --- |
| CN1C(C(=O)NCC2CC2)CC2Cn3c(nc4cc5ccccc5cc43)C21 (centres unmarked) | -21.2 |
| CC(C)(C)[C@H]1C=C(C(=O)O)O[C@@H](OCCCCO)C1 | 6.41 |
| CCOc1ccc(N(C(=O)c2cnccn2)C(C(=O)NC2CCCCC2)c2ccc(O)cc2)cc1 (centres unmarked) | 10.4 |
| Cl.c1ccc(CNc2nc(N3CCN(Cc4ccccc4)CC3)nc3ccccc23)cc1 | -65.9 |
| COc1ccc(/C=C2\SC(=O)N(CCNC(=O)Cc3coc4cc(C)ccc34)C2=O)cc1OC | 4.76 |
| CC(C(=O)N1CCCC1)c1ccc([N+](=O)[O-])cc1 (centres unmarked) | -0.0422 |
| Cc1ccc2nc(C)c3c(c2c1)OC(C(C)(Cl)Br)C3 (centres unmarked) | -16.5 |
| CN1CCN(CCC(=O)Nc2ccc(C3CCCC3)cc2)CC1.Cl | -55.1 |
| C[C@H](CCC(=O)O)[C@H]1CC[C@H]2[C@@H]3[C@H](O)C[C@@H]4C[C@H](O)CC[C@]4(C)[C@H]3CC[C@]12C | 13.8 |
| COc1ccc(-c2cnnc(N/N=C/C(C)=C/c3ccccc3)n2)cc1 | -9.57 |
| Fc1ccc(-c2csc(/C=C/c3ccc4c(c3)OCO4)n2)cc1 | 13.2 |
| CC(C)(O)C#Cc1ccc(CN2CCN(Cc3ccccc3)C(CCO)C2)cc1 (centres unmarked) | 12 |
| CN(CC(CC(=O)Nc1nncs1)c1ccccc1)S(=O)(=O)c1ccccc1 (centres unmarked) | -14.2 |
| Cn1c(=O)n(-c2ccc(Cl)cc2)c(=O)c2c3c(sc21)COC(C)(C)C3 | 3.68 |
| Cc1cccc(-n2ncc3c(N4CC(C)CC(C)C4)ncnc32)c1 (centres unmarked) | 8 |
| Oc1ccc(/C=N/NP(=S)(c2ccccc2)c2ccccc2)cc1 | -3.89 |
| COc1cc(CN2CCCCC2C(=O)Nc2ccc(Oc3ccccc3)nc2)ccc1O (centres unmarked) | -4.36 |
| Cc1cccc(NCc2ccc([N+](=O)[O-])s2)c1 | -26.7 |
| O=c1c2ccccc2nc(/C=C/c2ccc3c(c2)OCO3)n1-c1cccc(O)c1 | -7.38 |
| CC(C)Cn1c(N)c(C(=O)COC(=O)CN2C(=O)C3CC=CCC3C2=O)c(=O)n(C)c1=O (centres unmarked) | -4.23 |
| CCOC(=O)C1CCN(C(=O)C2CCN(S(=O)(=O)N3CCCC3)CC2)CC1 | -64.9 |
| CC(NC(=O)CN(C)Cc1ccc(Br)cc1)c1ccccc1 (centres unmarked) | -19.3 |
| CCc1ccc(NC(=O)C(=O)NCC(O)c2ccccc2)cc1 (centres unmarked) | 8.25 |
| CC(C)n1c(N2CCN(C(=O)NCc3ccccc3)CC2)nc2ccccc21 | -59.2 |
| O=C(COC(=O)C1(c2ccc(Cl)cc2)CCCC1)N1CCc2ccccc21 | -1.16 |
| CCc1ccc(NS(=O)(=O)c2ccc3[nH]cc(C(=O)NCC4CCCO4)c(=O)c3c2)cc1 (centres unmarked) | 15.4 |
| Cc1ccc(S(=O)(=O)N(C)C)cc1NC(=S)NNC(=O)C1CC1 | -54.6 |

| SMILES | hERG current change (%, negative = inhibition) at 10uM [%] |
| --- | --- |
| COc1cc2ccccc2cc1C(=O)Nc1ccncc1 | -24.8 |
| O=C(CCc1nnc2ccc(NCc3ccc(F)cc3)nn12)N1CCC2(CC1)OCCO2 | -0.229 |
| O=C(CN1CCCC1)Nc1c2c(nc3ccccc13)N(Cc1ccccc1)CC2.O=C(O)C(=O)O | 6.05 |
| COc1ccccc1NS(=O)(=O)c1cc(C(=O)NCC(c2ccc(F)cc2)N2CCOCC2)ccc1C (centres unmarked) | -19.1 |
| CC(=O)N1c2ccc(S(=O)(=O)NCC3CCC(C(=O)N4CCCCC4)CC3)cc2CC1C (centres unmarked) | 12.2 |
| O=C(CCCN1C(=O)c2cccnc2C1=O)N1CC(=O)N(CCc2ccccc2)C(=O)C1 | -9.44 |
| CN(CC(=O)OCC(=O)Nc1ccccc1)S(=O)(=O)c1ccc(Cl)cc1 | -19.9 |
| Cc1ccc(Nc2ccc3nonc3c2[N+](=O)[O-])cc1 | 2.88 |
| Cc1ccc(S(=O)(=O)NCCC(=O)N2CCN(c3cccc(Cl)c3)CC2)cc1C | 4.35 |
| O=C(COC(=O)C1CCCCC1)Nc1ccc(N2CCCCC2)cc1 | 2.16 |
| COc1ccc(/C=N/NC(=O)c2cccnc2)cc1CN1CCN(c2ccc(F)cc2)CC1 | -51 |
| COc1ccc2nc(N3CCCC(C(=O)NCCCN4CCN(C)CC4)C3)sc2c1 (centres unmarked) | 1.67 |
| COc1ccc(Nc2ccc([N+](=O)[O-])cc2[N+](=O)[O-])cc1 | -32.5 |
| CCn1c(SCC(=O)Nc2cccc(NC(=O)c3ccco3)c2)nnc1-c1cccs1 | -79.8 |
| OCCNc1nc(Cl)nc(NCc2ccco2)n1 | 8.89 |
| CCCN(C(=O)CSCc1ccccc1C)c1c(N)n(Cc2ccccc2)c(=O)[nH]c1=O | -4.64 |
| COc1ccc(NC(=O)CN2CCN(CC(=O)Nc3ccc(OC)cc3)CC2)cc1 | -76.6 |
| Cc1c(C)c2ccc(O[C@@H]3O[C@H](CO)[C@@H](O)[C@H](O)[C@H]3O)c(C)c2oc1=O | 11.7 |
| CC1CC(C)CN(S(=O)(=O)c2cccc3nsnc23)C1 (centres unmarked) | 4.61 |
| COc1cc(C(C)=O)ccc1OCC(O)CN1CCN(c2ccc(F)cc2)CC1 (centres unmarked) | -39 |
| CNS(=O)(=O)c1cc(OC)ccc1OC | 13.2 |
| CCOC(=O)c1[nH]ncc1CN1CCCC(C(=O)c2ccc(SC)cc2)C1 (centres unmarked) | -73 |
| O=c1c(C=NCCCn2ccnc2)c(-c2ccccc2)[nH]n1-c1nc2ccccc2s1 | -71.4 |
| O=C(CCS(=O)(=O)Cc1ccccc1)N1CCN(c2ccc([N+](=O)[O-])cc2)CC1 | -81.6 |
| O=C(c1ccc(CN2CCOCC2)cc1)N1CCN(c2ccccc2F)CC1 | -3.33 |
| O=C1c2ccc(Oc3ccc4c(c3)C(=O)N(CCCO)C4=O)cc2C(=O)N1CCCO | -1.78 |
